According to publication PMC5540273 (PLoS ONE, 2017):

What was measured:
Conditions in all cases: concentration: 1 μM, replicates: in singlicate; n = 1
CDK3 = test system: CDK3
CDK4-cyclinD1 = test system: CDK4-cyclinD1
CDK4-cyclinD3 = test system: CDK4-cyclinD3
CDK4 = test system: CDK4
CDK5 = test system: CDK5
CDK7 = test system: CDK7
CDK8 = test system: CDK8
CDK9 = test system: CDK9
CDKL1 = test system: CDKL1
CDKL2 = test system: CDKL2
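Further: KINOMEscan kinase panel screen.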

Row | Compound | %Inh (CDK3) [%] | %Inh (CDK4-cyclinD1) [%] | %Inh (CDK4-cyclinD3) [%] | %Inh (CDK4) [%] | %Inh (CDK5) [%] | %Inh (CDK7) [%] | %Inh (CDK8) [%] | %Inh (CDK9) [%] | %Inh (CDKL1) [%] | %Inh (CDKL2) [%]
1 | CC(C)(C)c1ccc(C(=O)Nc2cn3cc(-c4ccccc4)ccc3n2)cc1 | 12 | 14 | 0 | 0 | 0 | 5 | 5 | 6 | 29 | 5
2 | CN1C(=O)C(Nc2cc(Cl)c(O)c(Cl)c2)=C(c2ccc(Cl)cc2)C1=O [SB-404321] | 0 | 0 | 0 | 23 | 4 | 0 | 41 | 0 | 0 | 7
3 | CCn1c(-c2nonc2N)nc2ccccc21 [SB-693162/GW549034] | 48 | 0 | 46 | 13 | 12 | 20 | 0 | 0 | 8 | 0
4 | Cl.c1ccc(Cn2cnc3cc(Nc4ncnc5ccccc45)ccc32)cc1 [GW272142] | 0 | 0 | 1 | 28 | 0 | 0 | 21 | 0 | 6 | 9
5 | COc1cccc(C2=C(N(C)c3ccccc3)C(=O)NC2=O)c1 [SB-334865] | 12 | 2 | 8 | 0 | 0 | 0 | 6 | 39 | 0 | 23
6 | Cc1c(Cn2c(C)nn3c(=O)cc(N4CCO[C@H](C)C4)nc23)cccc1C(F)(F)F [GSK2373690] | 18 | 0 | 0 | 0 | 0 | 0 | 13 | 0 | 3 | 24
7 | C[C@@H]1CC[C@H](C(=O)NC2CCCCC2)CN1c1cc(-c2ccc3c(N)n[nH]c3c2)nc(N)n1 [GSK2291363] | 18 | 0 | 0 | 14 | 15 | 0 | 37 | 0 | 0 | 26
8 | Cc1nnc(-c2ccc3ncn(-c4ccc(S(C)=O)cc4)c3c2)o1 (stereo not drawn) | 4 | 0 | 0 | 0 | 13 | 0 | 16 | 7 | 20 | 0
9 | Cc1cccc(-c2cc(-c3c[nH]nc3-c3ccccn3)ccn2)c1 [GW679395] | 9 | 0 | 0 | 0 | 0 | 0 | 4 | 0 | 0 | 14
10 | COc1cc2ncn(-c3cc(OCc4ccncc4)c(C(N)=O)s3)c2cc1OC [GSK336313] | 10 | 0 | 18 | 0 | 0 | 2 | 0 | 0 | 5 | 15
11 | CCCC(=O)Nc1n[nH]c2ncc(-c3cccc4ccccc34)cc12 [SB-642057] | 51 | 0 | 37 | 0 | 0 | 0 | 7 | 0 | 10 | 0
12 | CCS(=O)c1ccc(-c2coc3ccc(-c4nnc(C)o4)cc23)cc1 (stereo not drawn) | 0 | 25 | 0 | 32 | 12 | 20 | 5 | 0 | 0 | 0
13 | COc1cc2ncn(-c3cc(OCc4ccncc4Br)c(C(N)=O)s3)c2cc1OC [GW854278] | 5 | 13 | 0 | 0 | 0 | 0 | 15 | 0 | 14 | 0
14 | COc1ccc(-n2cnc3c(N)ncnc32)cc1 [SKF-97236] | 25 | 0 | 0 | 11 | 8 | 11 | 0 | 0 | 29 | 1
15 | Cn1c(=O)c(F)c(Nc2ccc(I)cc2F)c2c(=O)n(OC[C@H](O)CO)cnc21 | 38 | 1 | 0 | 0 | 0 | 0 | 46 | 14 | 51 | 29
16 | Nc1nc(-c2ccccc2F)c(-c2ccnc3ccccc23)s1 [GW560459] | 0 | 11 | 0 | 32 | 0 | 0 | 39 | 0 | 0 | 26
17 | O=C1NC(=O)C(c2ccccc2)=C1Nc1cccc(O)c1 [SB-390534] | 6 | 0 | 0 | 0 | 0 | 0 | 0 | 0 | 1 | 11
18 | O=c1cc(N2CCOCC2)nc2n(Cc3ccc(F)c(Cl)c3)ccn12 [GSK2297099] | 6 | 0 | 20 | 0 | 0 | 0 | 10 | 7 | 10 | 8

Row | Compound | %Inh (CDK3) [%] | %Inh (CDK4-cyclinD1) [%] | %Inh (CDK4-cyclinD3) [%] | %Inh (CDK4) [%] | %Inh (CDK5) [%] | %Inh (CDK7) [%] | %Inh (CDK8) [%] | %Inh (CDK9) [%] | %Inh (CDKL1) [%] | %Inh (CDKL2) [%]
19 | CN(C)c1cc(-c2ccc3c(N)n[nH]c3c2)nc(N)n1 [GSK2219329] | 0 | 0 | 0 | 0 | 0 | 0 | 0 | 0 | 7 | 11
20 | O=C(NCCNc1ccnc(Nc2ccc(F)cc2)n1)Nc1ccc2c(c1)OCO2 [GSK1379882] | 0 | 0 | 0 | 8 | 0 | 0 | 25 | 7 | 0 | 15
21 | Nc1ncnc2c1ncn2-c1ccc(Cl)cc1 [AH2635] | 0 | 0 | 0 | 42 | 0 | 0 | 33 | 0 | 0 | 6
22 | CCn1c(-c2ccoc2)nc2cnccc21 [SB-733887] | 23 | 5 | 29 | 0 | 0 | 60 | 33 | 0 | 0 | 16
23 | Cc1nc(N(C)[C@H]2CN(C(=O)CC#N)CC[C@H]2C)c2cc[nH]c2n1 | 2 | 0 | 23 | 0 | 16 | 11 | 0 | 0 | 0 | 0
24 | Cl.NS(=O)(=O)c1cccc(Nc2cc(-c3ccc(F)cc3)n[nH]2)c1 [GW824645] | 29 | 0 | 0 | 0 | 0 | 1 | 0 | 5 | 3 | 0
25 | CCC(=O)c1c(-c2ccccc2)c2cc(Cl)ccc2c(=O)n1Cc1cc(S(C)(=O)=O)n(CC(N)=O)n1 | 0 | 0 | 0 | 0 | 0 | 2 | 0 | 0 | 23 | 0
26 | CCC(=O)c1c(-c2ccccc2)c2cc(Cl)ccc2c(=O)n1Cc1ccc(C(=O)O)cc1 | 0 | 0 | 0 | 0 | 0 | 0 | 4 | 0 | 0 | 7
27 | COc1cc(Nc2nccc(N3CCC(NC(=O)C(C)c4ccc(Cl)cc4)C3)n2)cc(OC)c1OC (stereo not drawn) [GSK1379757] | 0 | 0 | 0 | 36 | 0 | 0 | 22 | 0 | 9 | 2
28 | COc1cccc(-n2cnc3c(N)ncnc32)c1 [SKF-97416] | 17 | 37 | 0 | 31 | 0 | 33 | 0 | 0 | 13 | 8
29 | Cc1cc(Nc2nc(-c3cccc(C)n3)nc3ccccc23)ccn1 [GW872411] | 0 | 0 | 0 | 0 | 0 | 0 | 0 | 0 | 17 | 0
30 | COc1cc(Nc2nccc(N3CCC(NC(=O)C4COc5ccccc5O4)C3)n2)cc(OC)c1OC (stereo not drawn) [GSK1379761] | 0 | 52 | 0 | 70 | 0 | 57 | 57 | 0 | 11 | 11
31 | COc1cc2ncn(-c3cc(OCc4ccc(S(C)(=O)=O)cc4)c(C(N)=O)s3)c2cc1OC [GW869979] | 0 | 14 | 16 | 9 | 0 | 0 | 0 | 0 | 0 | 0
32 | Nc1nc(N)c2nc(-c3ccccc3)[nH]c2n1 [SKF-12778] | 1 | 20 | 0 | 0 | 5 | 7 | 23 | 0 | 0 | 2
33 | Fc1cccc(CSc2nnc(-c3ccc4c(c3)CCO4)o2)c1 | 0 | 0 | 17 | 0 | 4 | 0 | 0 | 0 | 3 | 4
34 | Cc1nn2c(=O)cc(N3CCOCC3)nc2n1Cc1cccc(Cl)c1Cl [GSK2342769] | 16 | 0 | 0 | 0 | 0 | 0 | 0 | 0 | 0 | 19
35 | O=C(Nc1n[nH]c2nc(-c3ccccc3)c(Cl)cc12)C1CC1 [SB-734909] | 0 | 0 | 0 | 9 | 0 | 15 | 3 | 0 | 41 | 35
36 | FC(F)(F)c1ccc(-c2ncn(CCCN3CCOCC3)c2-c2ccncc2)cc1 [SB-217780] | 0 | 0 | 1 | 9 | 0 | 9 | 12 | 0 | 13 | 0
